Data on 18 compounds can be found in PubChem BioAssay (NCATS).

Inconclusive results are not listed. Values without a mark were called inactive. Calls of active or inactive are those of the source. Calls follow the shape of the dose curve; as a rule, active = well fitted inhibition curve with a large enough effect; inconclusive = small, poorly fitted or top-dose-only effect; inactive = flat fitted curve, though single readings scatter.

Test in all cases: qHTS assay to identify novel small-molecules to repurpose for Merkel cell carcinoma treatment (AID 1296009); also: nearly all actives have a fitted effect of over 60% in size
Common to all, as to settings: MCC and control cell lines, CellTiter-Glo viability, 72 h; series mostly up to 46 µM
Background: qHTS replaces the single test concentration by a dilution series.

Assay [1] has as its system MKL-1. An outline of the steps: (§1)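 Cell viability, measured as CellTiter-Glo luminescence, was normalized between DMSO and no-cell wells. The cells had been exposed to 8- or 11-point compound dilutions for 72 hr at 37 degree celsius.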
Assay [2] relates to MKL-2. The gist of the method:
as §1

For assay [3], the system named is UISO. An outline of the steps: as §1
Assay [4] deals with WaGa. The gist of the method:
as §1
% is scaled to controls: 0 for no effect and ±100 for the full control effect; potency is read from the fitted curve at half-maximal effect.

`CC=C(C(=CC)c1ccc(O)cc1)c1ccc(O)cc1`: the Potency result in assay [1], in assay [2], in assay [3] and in assay [4] was “inactive” each time.

As to `CC[C@@H]([C@H](C)O)n1ncn(-c2ccc(N3CCN(c4ccc(OCC5CO[C@@](Cn6cncn6)(c6ccc(F)cc6F)C5)cc4)CC3)cc2)c1=O` (some centres not stated), the Potency result in assay [1], in assay [2], in assay [3] and in assay [4] was “inactive” each time.

As to `CCCCCOC(=O)Nc1nc(=O)n([C@@H]2O[C@H](C)[C@@H](O)C2O)cc1F` (some centres not stated), the Potency entry in assay [1], in assay [2], in assay [3] and in assay [4] was “inactive” in each case.

`C=C[C@@H]1CN2CCC1C[C@@H]2C(O)c1ccnc2ccc(OC)cc12` (some centres not stated): the Potency entry in assay [1], in assay [2], in assay [3] and in assay [4] was “inactive” in each case.

On to `CON(C)C(=O)N1N=C(c2cc(F)ccc2F)S[C@]1(CCCN)c1ccccc1`, for which the Potency result in assay [1], in assay [2], in assay [3] and in assay [4] was “inactive” in each case.

For the compound `CC1(C)OC2CC3C4CC(F)C5=CC(=O)C=CC5(C)C4C(O)CC3(C)[C@]2(C(=O)CO)O1` (some centres not stated), the Potency entry in assay [1], in assay [2], in assay [3] and in assay [4] was “inactive” in each case.

Consider `CN[C@H]1[C@@H](O[C@@H]2[C@H](O[C@@H]3[C@@H](O)[C@@H](O)[C@@H](N=C(N)N)[C@@H](O)[C@@H]3N=C(N)N)O[C@H](C)[C@@]2(O)C=O)O[C@@H](CO)[C@@H](O)[C@H]1O`, for which the activity change, negative = cytotoxicity in assay [1] was 0.557% [at 9.22 µM]; in assay [2], 13.1% [at 9.22 µM]; in assay [3], -3% [at 9.22 µM]; in assay [4], 11.2% [at 9.22 µM].

In the case of `C[C@H]1[C@H](O)O[C@@H]2O[C@@]3(C)CC[C@@H]4[C@H](C)CC[C@@H]1[C@@]24OO3`, the Potency in assay [1] was 16.6 µM (active); in assay [2] it was 10.5 µM (active); in assay [3], 2.96 µM (active); in assay [4], 9.35 µM (active).

As to `CCNC(=O)Nc1ccc(Oc2ncnc(N)c2C=NOC)cc1Cl`, the Potency entry in assay [1], in assay [2], in assay [3] and in assay [4] was “inactive” each time.

`Cc1cc(CS(=O)(=O)c2ccccc2)cc(OCc2ccc(CN3CCC[C@H]3CO)cc2)c1`: the Potency entry in assay [1], in assay [2], in assay [3] and in assay [4] was “inactive” throughout.

On to `CCOC(=O)c1c(CSc2ccccc2)n(C)c2cc(Br)c(O)c(CN(C)C)c12`, for which the Potency entry in assay [1], in assay [2], in assay [3] and in assay [4] was “inactive” in each case.

In the case of `OCCn1cc(-c2ccc3c(c2)CCC3=NO)c(-c2ccncc2)n1`, the Potency entry in assay [1], in assay [2], in assay [3] and in assay [4] was “inactive” throughout.

Consider `CO[C@H]1C=CO[C@@]2(C)Oc3c(C)c(O)c4c(O)c(c(C=NN5CCN(C)CC5)c(O)c4c3C2=O)NC(=O)C(C)=CC=C[C@H](C)[C@H](O)[C@@H](C)[C@@H](O)[C@@H](C)[C@H](OC(C)=O)[C@H]1C`, for which the activity change, negative = cytotoxicity in assay [1] was -4.29% [at 9.22 µM]; in assay [2] it was -21.3% [at 9.22 µM]; in assay [3], 4.05% [at 9.22 µM]; in assay [4], -1.76% [at 9.22 µM].

Take `CC1CNc2c(cccc2S(=O)(=O)N[C@@H](CCCN=C(N)N)C(=O)N2CC[C@@H](C)C[C@@H]2C(=O)O)C1` (some centres not stated): the Potency was 16.6 µM (active) in assay [1], 3.72 µM (active) in assay [2] and 4.69 µM (active) in assay [4]. For the same compound, the Potency result in assay [3] is “inactive”.

With `CCCCCCCCCCCCCC(=O)N[C@H](CO)[C@H](O)c1ccc([N+](=O)[O-])cc1`, the Potency entry in assay [1], in assay [2], in assay [3] and in assay [4] was “inactive” throughout.

As for `C=CC[N+]1([C@H]2C[C@H]3[C@@H]4CC[C@H]5C[C@H](O)[C@@H](N6CCOCC6)C[C@]5(C)[C@@H]4CC[C@]3(C)[C@H]2OC(C)=O)CCCC1`, the Potency result in assay [1], in assay [2], in assay [3] and in assay [4] was “inactive” in each case.

`CC(C)c1onc(-c2c(Cl)cccc2Cl)c1COc1ccc(C=Cc2cccc(C(=O)O)c2)c(Cl)c1`: the Potency result in assay [1], in assay [2], in assay [3] and in assay [4] was “inactive” each time.

For the compound `Cn1cc(-c2ccc3nnc(Sc4ccc5ncccc5c4)n3n2)cn1`, the Potency entry in assay [1], in assay [2], in assay [3] and in assay [4] was “inactive” throughout.
